Results filed as inconclusive are left out. Active and inactive are the calls of the source. Unless noted, calls come from the whole dose curve.
Columns and labels:
[1] = Nuclear factor erythroid 2-related factor 2/antioxidant responsive element (Nrf2/ARE) small molecule agonists: qHTS cell viability counter screen in human keratinocytes (AID 1919968; active = well fitted curve in the direction sought with a large enough effect in the repeat runs; an effect the other way counts as inactive or inconclusive; note: nearly all actives have a fitted effect of over 55% in size)
Method in brief: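 KeratinoSens cells (HaCaT keratinocytes stably carrying an ARE-luciferase reporter) were seeded at 1,500 cells/well and rested 5 h at 37 C/5% CO2. They were then exposed to compounds in DMSO for 23 h. Viability was read by CellTiter-Fluor fluorescence after 1 h.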

[2] = Nuclear factor erythroid 2-related factor 2/antioxidant responsive element (Nrf2/ARE) small molecule agonists: luciferase reporter gene qHTS assay in human keratinocytes (AID 1919969); note: nearly all actives have a fitted effect of over 35% in size
[3] = molecular target: Gonadotropin-releasing hormone receptor (Homo sapiens) (UniProt P30968); test: Human gonadotropin-releasing hormone receptor (GnRHR) small molecule agonists, calcium flux assay in GnRHR-HEK293 cells (AID 1920063); note: nearly all actives have a fitted effect of over 35% in size
Chain of Gonadotropin-releasing hormone receptor (Homo sapiens) (P30968 whole entry, looked up): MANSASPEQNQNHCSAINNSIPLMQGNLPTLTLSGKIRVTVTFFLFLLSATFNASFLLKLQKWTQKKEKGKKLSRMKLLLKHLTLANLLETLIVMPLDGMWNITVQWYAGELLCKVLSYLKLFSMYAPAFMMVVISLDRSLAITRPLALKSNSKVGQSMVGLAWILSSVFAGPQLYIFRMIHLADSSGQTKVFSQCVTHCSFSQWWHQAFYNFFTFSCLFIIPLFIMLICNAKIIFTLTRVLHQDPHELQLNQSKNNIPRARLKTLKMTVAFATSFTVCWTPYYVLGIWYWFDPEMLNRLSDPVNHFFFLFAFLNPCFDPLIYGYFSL
Method in brief: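 HEK293 cells stably expressing human GnRHR were plated 18 h at 37 °C, loaded with calcium dye 1 h at 37 °C, then given compound in agonist mode; fluorescence (Ex/Em 480/540) read kinetically for 3 min at 1 s intervals.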

[4] = molecular target: KiSS-1 receptor (Homo sapiens) (UniProt Q969F8); test: Human kisspeptin (KISS1R) small molecule agonists, calcium flux assay in KISS1R-HEK293 cells (AID 1920064; active = well fitted curve in the direction sought with a large enough effect in the repeat runs; an effect the other way counts as inactive or inconclusive)
Chain of KiSS-1 receptor (Homo sapiens) (Q969F8 whole entry, looked up): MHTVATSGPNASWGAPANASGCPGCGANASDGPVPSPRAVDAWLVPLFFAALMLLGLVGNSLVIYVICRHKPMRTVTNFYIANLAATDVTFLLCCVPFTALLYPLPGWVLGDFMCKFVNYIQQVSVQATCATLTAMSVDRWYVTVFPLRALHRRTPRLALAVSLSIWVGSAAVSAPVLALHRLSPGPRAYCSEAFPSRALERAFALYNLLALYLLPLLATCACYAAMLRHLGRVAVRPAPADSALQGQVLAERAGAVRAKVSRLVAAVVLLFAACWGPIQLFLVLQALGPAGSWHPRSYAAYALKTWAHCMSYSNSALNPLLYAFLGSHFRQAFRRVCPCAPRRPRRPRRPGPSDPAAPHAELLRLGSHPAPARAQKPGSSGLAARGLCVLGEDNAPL
Method in brief: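 HEK293 cells stably expressing human KISS1R were plated 18 h at 37 °C, loaded with calcium dye for 1 h at 37 °C, then given compound by pin tool. Fluorescence (Ex/Em 480/540) was read kinetically for 3 min.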

[5] = G protein-coupled receptor (GPCR) small molecule agonists, calcium flux assay: HEK293 wild type cell line counter screen (AID 1920065)
Method in brief: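 Cells were plated and cultured 18 h at 37 C/5% CO2, then loaded with calcium dye for 1 h at 37 C. Compounds in DMSO were pin-transferred in agonist mode, and fluorescence (Ex/Em 480/540) was read kinetically for 3 min at 1 s intervals.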

[6] = p53 small molecule agonists, cell-based qHTS assay with human liver microsomes (AID 1963577);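 note: p53 response element beta-lactamase reporter cells with liver microsomes plus NADPH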
Method in brief: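 With metabolic activation: human liver microsomes (0.5 mg/mL final) plus NADPH (0.5 mg/mL final) added alongside compounds to p53RE-bla cells; 16 h 37 C exposure; beta-lactamase read by LiveBLAzer fluorescence.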

[7] = p53 small molecule agonists, cell-based qHTS assay with rat liver microsomes (AID 1963578)
Method in brief: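 Metabolic activation by rat liver microsomes and NADPH, each 0.5 mg/mL final, added right after compounds to p53RE-bla reporter cells (4,000/well, plated 5 h earlier). 16 h at 37 C, then LiveBLAzer substrate for 2 h at room temperature in the dark; fluorescence read-out.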

[8] = p53 small molecule agonists, cell-based qHTS assay with human liver microsomes: qHTS cell viability counter screen (AID 1963579); note: nearly all actives have a fitted effect of over 45% in size
Method in brief: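 Metabolic activation used human liver microsomes and NADPH, both 0.5 mg/mL final, over 16 hours at 37 C on p53RE-bla cells (4,000/well). Cytotoxicity measured by CellTiter-Glo luminescence, 30 min at room temperature.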

[9] = p53 small molecule agonists, cell-based qHTS assay with rat liver microsomes: qHTS cell viability counter screen (AID 1963580); note: nearly all actives have a fitted effect of over 45% in size
Method in brief: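 HCT-116 p53RE-bla, 4,000 cells/well, 5 h pre-incubation; cpd + rat liver microsomes 0.5 mg/mL + NADPH 0.5 mg/mL (final); 16 h, 37 C; CellTiter-Glo, 30 min RT; luminescence.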

[10] = molecular target: Beta-2 adrenergic receptor (Homo sapiens) (UniProt P07550); test: Adrenergic beta2 receptor (ADRB2) small molecule antagonists, cell-based qHTS assay (AID 1963592); note: series mostly up to about 92 µM; nearly all actives have a fitted effect of over 50% in size
Chain of Beta-2 adrenergic receptor (Homo sapiens) (P07550 whole entry, looked up): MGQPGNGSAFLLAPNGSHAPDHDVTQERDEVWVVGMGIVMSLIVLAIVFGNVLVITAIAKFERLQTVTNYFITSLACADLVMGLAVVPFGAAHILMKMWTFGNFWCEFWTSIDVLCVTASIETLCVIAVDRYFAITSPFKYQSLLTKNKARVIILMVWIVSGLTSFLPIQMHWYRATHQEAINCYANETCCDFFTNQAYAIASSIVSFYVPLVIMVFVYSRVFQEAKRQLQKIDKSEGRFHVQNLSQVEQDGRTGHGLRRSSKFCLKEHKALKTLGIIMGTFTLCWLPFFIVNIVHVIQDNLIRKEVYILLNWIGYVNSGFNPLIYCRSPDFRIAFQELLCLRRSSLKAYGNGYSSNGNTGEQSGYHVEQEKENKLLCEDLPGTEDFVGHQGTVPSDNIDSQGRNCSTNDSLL
Method in brief: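 Cells (CHO, stable ADRB2 overexpression) incubated 18-20hr at 37C; compounds added from DMSO; agonist mix (1nM isoproterenol, 100uM IBMX, 25uM Ro-20-1724) added; 0.5hr RT; d2-cAMP and anti-cAMP-cryptate added; 1hr RT; 665/615 nm read.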

[11] = molecular target: D(2) dopamine receptor (Homo sapiens) (UniProt P14416); test: Dopamine D2 receptor (DRD2) small molecule antagonists, cell-based qHTS assay (AID 1963595; active = well fitted inhibition curve with a large enough effect in the signal ratio in the repeat runs, with a control signal flat; the % refers to the signal ratio)
Chain of D(2) dopamine receptor (Homo sapiens) (P14416 whole entry, looked up): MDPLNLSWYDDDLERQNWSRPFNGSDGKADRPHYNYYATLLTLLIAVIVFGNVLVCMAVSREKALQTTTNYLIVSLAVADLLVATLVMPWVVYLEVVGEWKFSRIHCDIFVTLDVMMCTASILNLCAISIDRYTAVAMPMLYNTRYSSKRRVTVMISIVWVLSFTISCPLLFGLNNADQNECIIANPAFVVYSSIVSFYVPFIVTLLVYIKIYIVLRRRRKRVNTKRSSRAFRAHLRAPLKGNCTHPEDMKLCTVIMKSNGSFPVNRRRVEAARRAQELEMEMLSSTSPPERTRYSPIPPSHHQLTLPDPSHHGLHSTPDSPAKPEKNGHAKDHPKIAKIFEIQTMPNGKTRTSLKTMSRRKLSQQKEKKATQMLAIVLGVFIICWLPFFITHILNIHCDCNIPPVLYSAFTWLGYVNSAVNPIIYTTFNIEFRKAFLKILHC
Method in brief: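 HEK293 cells stably expressing DRD2, preincubated with 0.1 mM Ro20-1724 and compounds 10 min, were stimulated with 200 nM NKH477 plus 12 nM quinpirole for 30 min at room temperature; cAMP measured by HTRF (665/620 nm).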

[12] = p53 small molecule agonists, cell-based qHTS assay (AID 1963582; active = well fitted activation curve with a large enough effect in the signal ratio in the repeat runs, not every such curve was filed as active; the % refers to the signal ratio)
Method in brief: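 p53RE-bla beta-lactamase reporter cells rested 5 h at 37 C/5% CO2, then received compounds in DMSO by pin transfer and were incubated 16 h at 37 C. LiveBLAzer B/G FRET substrate was loaded for 2 h at room temperature before fluorescence reading.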

[13] = molecular target: 5-hydroxytryptamine receptor 2A (Homo sapiens) (UniProt P28223); test: 5-hydroxytryptamine receptor 2A (HTR2A) small molecule antagonists, cell-based qHTS assay (AID 1963586); note: nearly all actives have a fitted effect of over 45% in size
Chain of 5-hydroxytryptamine receptor 2A (Homo sapiens) (P28223 whole entry, looked up): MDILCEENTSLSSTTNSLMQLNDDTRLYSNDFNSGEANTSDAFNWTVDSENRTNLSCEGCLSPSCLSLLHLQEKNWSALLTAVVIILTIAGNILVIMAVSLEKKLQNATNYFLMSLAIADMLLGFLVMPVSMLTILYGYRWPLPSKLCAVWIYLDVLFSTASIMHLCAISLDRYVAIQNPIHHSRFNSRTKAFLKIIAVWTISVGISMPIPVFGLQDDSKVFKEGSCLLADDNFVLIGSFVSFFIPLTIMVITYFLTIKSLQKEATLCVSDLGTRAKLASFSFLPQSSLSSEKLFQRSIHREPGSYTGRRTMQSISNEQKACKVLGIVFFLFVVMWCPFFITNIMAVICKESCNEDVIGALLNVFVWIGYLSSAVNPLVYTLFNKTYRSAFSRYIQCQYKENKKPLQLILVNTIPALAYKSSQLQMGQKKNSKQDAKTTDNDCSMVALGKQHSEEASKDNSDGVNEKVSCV
Method in brief: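 Antagonist-mode intracellular calcium assay: DOI (4 nM) added after 5 min compound pre-incubation at room temperature to dye-loaded HTR2A-CHO cells. Fluorescence followed for 3 min, sampled every second.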

[14] = molecular target: 5-hydroxytryptamine receptor 2A (Homo sapiens) (UniProt P28223); test: 5-hydroxytryptamine receptor 2A (HTR2A) small molecule agonists, cell-based qHTS assay (AID 1963587); note: nearly all actives have a fitted effect of over 30% in size
Method in brief: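 Kinetic calcium-flux fluorescence (2 min, 1 sec intervals) after compound addition in agonist mode. HTR2A-CHO cells were cultured 18 h, then dye-loaded 1 h at 37 C.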

[15] = molecular target: Muscarinic acetylcholine receptor M1 (Homo sapiens) (UniProt P11229); test: Cholinergic receptor muscarinic 1 (CHRM1) small molecule antagonists, cell-based qHTS assay (AID 1963588); note: nearly all actives have a fitted effect of over 40% in size
Chain of Muscarinic acetylcholine receptor M1 (Homo sapiens) (P11229 whole entry, looked up): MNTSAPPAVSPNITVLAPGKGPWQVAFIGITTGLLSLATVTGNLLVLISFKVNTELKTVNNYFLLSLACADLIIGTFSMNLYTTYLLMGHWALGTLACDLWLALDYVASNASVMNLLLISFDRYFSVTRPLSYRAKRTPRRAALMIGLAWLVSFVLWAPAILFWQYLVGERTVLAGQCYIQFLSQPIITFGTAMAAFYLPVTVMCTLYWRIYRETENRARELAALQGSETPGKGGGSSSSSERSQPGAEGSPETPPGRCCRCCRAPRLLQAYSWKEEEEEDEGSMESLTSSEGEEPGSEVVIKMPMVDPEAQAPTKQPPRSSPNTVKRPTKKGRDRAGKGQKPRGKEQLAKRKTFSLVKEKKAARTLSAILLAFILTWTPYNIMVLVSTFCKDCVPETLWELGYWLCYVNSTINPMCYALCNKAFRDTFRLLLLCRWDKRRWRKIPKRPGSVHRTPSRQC
Method in brief: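 CHRM1-CHO calcium-flux assay, antagonist mode. Cells were seeded 18 h, dye-loaded 1 h at 37 C and given compound for 5 min at RT, then acetylcholine was added at 50nM. FDSS fluorescence was read 3 min; 15 concentrations, three runs.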

[16] = molecular target: Muscarinic acetylcholine receptor M1 (Homo sapiens) (UniProt P11229); test: Cholinergic receptor muscarinic 1 (CHRM1) small molecule agonists, cell-based qHTS assay (AID 1963589); note: nearly all actives have a fitted effect of over 35% in size
Method in brief: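 CHO cells stably expressing human CHRM1, seeded 18 h at 37 C/5% CO2, dye-loaded 1 h at 37 C, then given compound in agonist mode; intracellular calcium fluorescence read kinetically at 1 s intervals. Fifteen concentrations, three independent runs.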

[17] = cAMP Responsive Elements (CRE) small molecule agonists, cell-based qHTS assay (AID 1963590)
Method in brief: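 CRE-bla HEK 293T cells in DMEM with 10% dialyzed FBS, NEAA, pyruvate and 25 mM HEPES were plated 18 h at 37 C/5% CO2, then exposed to compounds in DMSO for 3 h before LiveBLAzer B/G FRET substrate addition.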

[18] = cAMP Responsive Elements (CRE) small molecule antagonists, cell-based qHTS assay (AID 1963591; active = well fitted inhibition curve with a large enough effect in the signal ratio in the repeat runs, not every such curve was filed as active; the % refers to the signal ratio)
Method in brief: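 CRE-bla HEK293T cells were plated 18 h at 37 °C/5% CO2, pinned with compound in DMSO, then stimulated with NKH477 at 0.25 uM final for 3 h. LiveBLAzer B/G FRET substrate was added and plates incubated 2 h at room temperature.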

[19] = molecular target: Beta-2 adrenergic receptor (Homo sapiens) (UniProt P07550); test: Adrenergic beta2 receptor (ADRB2) small molecule agonists, cell-based qHTS assay (AID 1963593);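 note: CHO cells stably overexpressing human ADRB2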
Method in brief: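 CHO cells stably over-expressing ADRB2 were plated overnight at 37C, then dosed with compounds plus a stimulation mix containing 100uM IBMX and 25uM Ro-20-1724 for 0.5hr at room temperature. cAMP was measured by HTRF competition, 1hr.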

[20] = molecular target: D(2) dopamine receptor (Homo sapiens) (UniProt P14416); test: Dopamine D2 receptor (DRD2) small molecule agonists, cell-based qHTS assay (AID 1963594); note: nearly all actives have a fitted effect of over 35% in size
Method in brief: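 cAMP accumulation in DRD2-HEK293 cells measured by HTRF after 1 h detection; compounds added 10 min before NKH477 (200nM […]) forskolin-analogue stimulation, 30 min at room temperature, with Ro20-1724 present at 0.1 mM final.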

Measured: Potency

Cc1ccccc1N1C(=O)c2cc(S(N)(=O)=O)c(Cl)cc2NC1C (configuration not stated)
inactive: [1] | [2] | [3] | [4] | [5] | [6] | [7] | [8] | [9] | [10] | [11]

CCO[Si](CC)(OCC)OCC
not listed: [11]
inactive: all other assays above

CC(C)(C)NCC(O)COc1cccc2c1CCC(=O)N2 (configuration not stated)
not listed: [10] | [19] | [20]
inactive: all other assays above

N#Cc1ccc(CC(=O)c2cccc(C(F)(F)F)c2)cc1
not listed: [19]
inactive: all other assays above

NS(=O)(=O)c1cc(C(=O)O)cc(N2CCCC2)c1Oc1ccccc1
not listed: [20]
inactive: all other assays above

C/C=C(\C)C(=O)OCCC(C)CCC=C(C)C (configuration not stated)
not listed: [11] | [19]
inactive: all other assays above

CO[Si](CCCn1c(=O)n(CCC[Si](OC)(OC)OC)c(=O)n(CCC[Si](OC)(OC)OC)c1=O)(OC)OC
not listed: [20]
inactive: all other assays above

C=COC(=O)C(C)(CC)CCC(C)C (configuration not stated)
not listed: [19]
inactive: all other assays above

O=CNNC=O
not listed: [18] | [19]
inactive: all other assays above

C=CC(=O)OCCCl
not listed: [10] | [19]
inactive: all other assays above

CN1CCN(N)CC1
not listed: [18] | [20]
inactive: all other assays above

CCc1ccc(O)c(OC)c1
not listed: [19]
inactive: all other assays above

CC(O)COC(C)(C)C (configuration not stated)
not listed: [19]
inactive: all other assays above

CC(C)(O)CCC(C)(C)O
not listed: [19]
inactive: all other assays above

Reference: PubChem BioAssay (Tox21)
